This note sets out measurements from PubChem BioAssay.

Test [1] is described as follows: binders of probe aFSTL3 on microarray, primary screen, stem cell growth factor project, biochemical, small-molecule microarray, fluorescence 635/667 (AID 1064).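 Note: measures binding of the biotinylated anti-FSTL3 antibody to printed compounds.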 The following applies: higher = more signal.
Test [2] can be described thus: binders from COS7 lysate, DM2A8 probe, primary screen, torsin A project, cell lysate, small-molecule microarray, fluorescence 635/667 (AID 1065). To be noted: higher = more signal, COS7 lysate expressing mutant human TOR1A.
A short description of test [3]: binders of probe aFGF2 on microarray, primary screen, stem cell growth factor project, biochemical, small-molecule microarray, fluorescence 635/667 (AID 1067).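 Note: measures binding of biotinylated aFGF2 protein to printed compounds on slides; z-score merges feature fluorescence and signal-to-noise across triplicate slides.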 To be noted: higher = more signal.
Test [4] can be described thus: binders of probe aFGF10 on microarray, primary screen, stem cell growth factor project, biochemical, small-molecule microarray, fluorescence 635/667 (AID 1071).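 Note: score merges 667 nm spot intensity and signal to noise from triplicate slides.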 The following applies: higher = more signal.
Test [5] addresses Neurogenic locus notch homolog protein 2 (Homo sapiens) (UniProt Q04721). The test is described as follows: Notch2 binders on small-molecule microarrays, primary screen, biochemical, small-molecule microarray, 635 nm fluorescence, stem cell growth factors (AID 1073). The following applies: Notch2 binding, higher = more signal.
Test [6] has as its target Pro-neuregulin-1, membrane-bound isoform (Homo sapiens) (UniProt Q02297). The test is described as follows: NRG1 binders on small-molecule microarrays, primary screen, psychiatric disease protein project, biochemical, small-molecule microarray, fluorescence 635/667 (AID 1075).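 Note: score combines 667 nm spot fluorescence with signal to noise.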 The following applies: NRG1 binding, 635 nm fluorescence, higher = more signal.
Test [7] relates to Neuregulin-1 EGF-like domain. The test is described as follows: binders of neuregulin-1 EGF-like domain, primary screen, biochemical, small-molecule microarray, 635 nm fluorescence (AID 1081).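 Note: binding of the protein to compounds printed on small-molecule microarray slides.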 To be noted: small-molecule microarray binding, higher = more signal.
A short description of test [8]: FRG1 promoter luciferase signal modulators, primary screen, FRG1 inhibition for FSHD, cell-based, C2C12 myotubes, firefly/Renilla luciferase, luminescence (AID 1084). The following applies: higher = more signal, called active from +8 up or from −8 down.
Test [9] can be described thus: binders of probe aFST on microarray, primary screen, stem cell growth factor project, biochemical, small-molecule microarray, fluorescence 635/667 (AID 1086).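 Note: score merges 667 nm fluorescence with signal-to-noise of each printed compound spot.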 To be noted: higher = more signal.
Test [10] can be described thus: binders of probe aHhip on microarray, primary screen, stem cell growth factor project, biochemical, small-molecule microarray, fluorescence 635/667 (AID 1087).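 Note: score merges spot fluorescence at 667nm with spot signal to noise ratio.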 To be noted: higher = more signal.

Molecules are shown by their SMILES. Calls of active or inactive are those of the source.

Neurogenic locus notch homolog protein 2 (Homo sapiens), sequence (Q04721 whole entry, looked up, canonical isoform): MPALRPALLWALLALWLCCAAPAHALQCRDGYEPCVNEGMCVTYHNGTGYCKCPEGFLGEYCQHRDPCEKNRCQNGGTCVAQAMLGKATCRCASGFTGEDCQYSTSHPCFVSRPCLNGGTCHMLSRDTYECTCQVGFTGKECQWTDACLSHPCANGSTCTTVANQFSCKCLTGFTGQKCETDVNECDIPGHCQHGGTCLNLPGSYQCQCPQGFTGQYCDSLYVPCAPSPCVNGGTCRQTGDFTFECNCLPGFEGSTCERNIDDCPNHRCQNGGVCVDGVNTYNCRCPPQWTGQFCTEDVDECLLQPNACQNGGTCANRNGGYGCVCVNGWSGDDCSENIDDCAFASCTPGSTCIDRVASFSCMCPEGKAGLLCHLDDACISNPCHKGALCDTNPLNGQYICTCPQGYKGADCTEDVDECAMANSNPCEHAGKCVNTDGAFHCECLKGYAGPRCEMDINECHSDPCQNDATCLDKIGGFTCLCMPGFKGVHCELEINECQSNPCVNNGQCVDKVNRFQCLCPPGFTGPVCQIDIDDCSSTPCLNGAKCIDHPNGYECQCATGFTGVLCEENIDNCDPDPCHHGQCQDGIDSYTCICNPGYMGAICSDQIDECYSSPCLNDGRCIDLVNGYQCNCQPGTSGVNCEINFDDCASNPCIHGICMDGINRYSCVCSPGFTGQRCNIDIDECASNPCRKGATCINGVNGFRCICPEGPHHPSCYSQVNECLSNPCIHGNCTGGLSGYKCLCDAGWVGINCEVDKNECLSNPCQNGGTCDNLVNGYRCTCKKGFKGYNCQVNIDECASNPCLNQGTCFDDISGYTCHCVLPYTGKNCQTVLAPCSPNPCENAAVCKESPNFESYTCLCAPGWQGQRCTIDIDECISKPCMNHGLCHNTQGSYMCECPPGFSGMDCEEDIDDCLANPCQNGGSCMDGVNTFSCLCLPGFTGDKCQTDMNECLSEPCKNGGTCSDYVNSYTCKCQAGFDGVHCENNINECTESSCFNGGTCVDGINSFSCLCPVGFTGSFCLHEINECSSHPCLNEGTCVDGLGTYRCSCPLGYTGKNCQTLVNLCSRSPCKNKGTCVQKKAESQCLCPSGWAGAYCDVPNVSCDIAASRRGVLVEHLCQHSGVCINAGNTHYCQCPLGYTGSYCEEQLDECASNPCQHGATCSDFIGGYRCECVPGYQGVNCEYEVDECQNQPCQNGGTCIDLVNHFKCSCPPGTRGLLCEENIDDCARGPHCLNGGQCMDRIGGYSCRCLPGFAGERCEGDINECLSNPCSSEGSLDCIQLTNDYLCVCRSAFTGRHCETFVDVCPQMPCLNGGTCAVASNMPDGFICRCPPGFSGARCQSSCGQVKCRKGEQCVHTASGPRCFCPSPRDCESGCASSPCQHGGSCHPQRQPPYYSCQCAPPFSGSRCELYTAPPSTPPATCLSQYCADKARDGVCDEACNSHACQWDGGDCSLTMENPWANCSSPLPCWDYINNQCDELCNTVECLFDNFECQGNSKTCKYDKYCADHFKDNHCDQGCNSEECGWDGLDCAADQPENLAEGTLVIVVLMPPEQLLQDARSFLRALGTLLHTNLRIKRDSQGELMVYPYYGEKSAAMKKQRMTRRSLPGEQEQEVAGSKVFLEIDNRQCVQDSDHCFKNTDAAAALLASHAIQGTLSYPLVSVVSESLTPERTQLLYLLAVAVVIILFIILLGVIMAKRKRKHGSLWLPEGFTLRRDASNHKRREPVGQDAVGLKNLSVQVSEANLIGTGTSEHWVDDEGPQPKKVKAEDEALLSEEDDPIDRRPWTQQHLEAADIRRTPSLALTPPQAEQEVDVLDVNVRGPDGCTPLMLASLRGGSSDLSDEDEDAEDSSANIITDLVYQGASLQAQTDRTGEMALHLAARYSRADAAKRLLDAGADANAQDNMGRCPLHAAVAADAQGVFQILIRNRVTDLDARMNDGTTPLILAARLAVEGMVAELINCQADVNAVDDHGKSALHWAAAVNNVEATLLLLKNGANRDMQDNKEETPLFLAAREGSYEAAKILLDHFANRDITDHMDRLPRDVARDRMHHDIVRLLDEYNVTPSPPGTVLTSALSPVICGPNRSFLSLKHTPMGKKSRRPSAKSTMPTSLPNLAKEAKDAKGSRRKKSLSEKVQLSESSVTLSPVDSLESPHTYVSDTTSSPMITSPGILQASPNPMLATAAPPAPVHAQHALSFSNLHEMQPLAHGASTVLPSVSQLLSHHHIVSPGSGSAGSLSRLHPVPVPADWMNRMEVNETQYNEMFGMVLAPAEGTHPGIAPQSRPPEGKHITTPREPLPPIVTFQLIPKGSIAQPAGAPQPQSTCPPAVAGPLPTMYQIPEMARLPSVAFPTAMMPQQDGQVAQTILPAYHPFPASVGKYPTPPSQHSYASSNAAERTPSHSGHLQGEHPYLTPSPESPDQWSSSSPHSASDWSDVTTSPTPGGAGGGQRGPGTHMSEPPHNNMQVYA
Pro-neuregulin-1, membrane-bound isoform (Homo sapiens), sequence (Q02297 whole entry, looked up, the tested form may be a part, canonical isoform): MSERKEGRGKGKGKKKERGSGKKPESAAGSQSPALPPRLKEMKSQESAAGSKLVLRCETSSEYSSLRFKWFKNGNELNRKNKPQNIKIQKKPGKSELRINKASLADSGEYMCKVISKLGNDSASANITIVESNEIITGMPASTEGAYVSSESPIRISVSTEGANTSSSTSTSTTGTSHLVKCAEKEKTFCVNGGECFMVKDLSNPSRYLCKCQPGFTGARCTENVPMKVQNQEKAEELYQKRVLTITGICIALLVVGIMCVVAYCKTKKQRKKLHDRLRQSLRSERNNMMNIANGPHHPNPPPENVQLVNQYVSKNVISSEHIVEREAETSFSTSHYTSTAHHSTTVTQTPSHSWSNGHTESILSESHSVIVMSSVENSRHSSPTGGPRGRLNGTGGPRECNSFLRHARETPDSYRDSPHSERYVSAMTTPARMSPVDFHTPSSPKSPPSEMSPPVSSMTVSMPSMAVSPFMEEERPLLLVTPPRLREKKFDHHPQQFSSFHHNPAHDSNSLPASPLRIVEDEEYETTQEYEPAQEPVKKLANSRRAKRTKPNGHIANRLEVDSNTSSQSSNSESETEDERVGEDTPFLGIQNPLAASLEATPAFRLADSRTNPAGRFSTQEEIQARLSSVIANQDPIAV

In the case of `O=C1O[C@@H](c2ccccc2)[C@@H](c2ccccc2)N2[C@@H](c3ccc(O)cc3)[C@]3(C(=O)Nc4ccccc43)[C@@H](C(=O)NC[C@H](O)c3ccccc3)[C@H]12`, the composite z-score in test [1] is -0.263; in [2], 0.606; in test [3], -0.141; in test [4], 0.0271; in [5], 0.135; in [6] it was 1.69. Also, the composite z-score in [7] was 0.552; in test [9], -0.174; in test [10], -0.12. Moreover, the z-score in test [8] was -1.23 (inactive).

Consider `O=C(NCc1ccccc1)[C@@H]1c2ccccc2C(=O)N(Cc2cc(F)cc(C(F)(F)F)c2)[C@H]1c1ccc(CO)cc1`, for which the composite z-score in test [1] is -0.307; in [2], 0.582; in test [3], -0.0598; in test [4], 0.0655; in test [5], 0.558; in [6], 0.393. For the same compound, the composite z-score is 1.32 in test [7], 0.0906 in test [9] and -0.179 in test [10]. The z-score in test [8] was -1.67 (inactive).

`C=CC[C@]1(C(=O)O)N=C(c2ccc(OCCCO)cc2)O[C@H]1c1ccccc1CN=[N+]=[N-]`: the composite z-score in test [1] was 0.736; in [2], -0.43; in test [3], -0.144; in test [4], -0.638; in test [5] it was -0.129; in test [6], 0.743. Further, the composite z-score in test [7] is 0.467; in test [9], 0.182; in [10] it was -0.275. For the same compound, the z-score in test [8] was 2.22 (inactive).

As for `CC(C)(C)OC(=O)CC[C@@]1(C(=O)N2CCOCC2)N=C(c2ccc(OCCCO)cc2)O[C@@H]1c1ccccc1N=[N+]=[N-]`, the composite z-score in test [1] worked out at 0.0033; in test [2] it was 1.13; in [3], 0.213; in test [4], 0.883; in test [5], 1.43; in test [6] it was 1.75. Further, the composite z-score is 1.29 in test [7], 1.57 in test [9] and 0.142 in [10]. For the same compound, the z-score in test [8] was 0.97 (inactive).

Turning to `CC(C)(C)OC(=O)CC[C@@]1(C(=O)NCC(O)CO)N=C(c2ccc(OCCCO)cc2)O[C@@H]1c1ccccc1` (stereo not given in full), the composite z-score was 0.222 in test [1]; 1.68 in test [2]; -0.11 in [3]; 0.0407 in [4]; 0.739 in test [5]; 1.8 in test [6]. For the same compound, the composite z-score in test [7] came out at 1.35; in test [9], 0.74; in [10], 0.12. For the same compound, in test [8], the z-score was 1.74 (inactive).

Consider `O=C1O[C@H](c2ccccc2)[C@H](c2ccccc2)N2[C@H]1[C@@H](C(=O)Nc1nc3ccccc3s1)[C@]1(C(=O)Nc3ccc(C#CC4=CCCCC4)cc31)[C@H]2c1ccc(OCCO)cc1`, for which the composite z-score in [1] is -0.576; in test [2], 0.188; in test [3], -0.0148; in test [4], 0.556; in test [5], 0.6; in test [6], 0.734. Moreover, the composite z-score in test [7] turned out to be 1.11; in [9], 1.21; in test [10], 0.0834. Also, in [8], the z-score was 3.08 (inactive).

Turning to `CS(=O)(=O)CCOC(=O)C1=CC(c2ccc(CO)cc2)=CC(c2cccs2)N(Cc2cccc(OC(F)(F)F)c2)C=C1C(=O)OCCS(C)(=O)=O` (stereo not given), the composite z-score in test [1] was -0.398; in test [2] it was 0.405; in [3], 0.024; in [4], 0.708; in test [5], 1; in test [6] it was 1.63. In addition, the composite z-score is 0.999 in test [7], 1.14 in [9] and 0.0139 in [10]. Further, the z-score in test [8] is 0.371 (inactive).

For the compound `C=CCNC(=O)[C@H]1[C@@H]2C(=O)O[C@@H](c3ccccc3)[C@@H](c3ccccc3)N2[C@@H](c2ccc(O)cc2)[C@]12C(=O)Nc1ccc(C#Cc3ccc(OC)cc3)cc12`, the composite z-score was -0.523 in test [1]; 0.396 in test [2]; -0.0158 in [3]; 0.357 in [4]; 1.27 in test [5]; 0.384 in test [6]. Moreover, the composite z-score in [7] came out at 1.07; in [9] it was 0.786; in test [10] it was 0.473. For the same compound, the z-score in test [8] was 0.0523 (inactive).

Turning to `CCCCN1CC=CC23O[C@@H]4/C=C\CCCOC(=O)C4[C@H]2C(=O)N(C(C)CO)[C@@H]3C1=O` (stereo not given in full), the composite z-score in test [1] is -0.0235; in test [2], -0.809; in test [3] it was -0.0963; in test [4] it was -0.272; in test [5], -0.327; in [6], 0.223. Also, the figures for the composite z-score in test [7], in test [9] and in [10] were 1.19, -0.375 and -0.261, respectively. For the same compound, in [8], the z-score was -1.01 (inactive).

For `COc1ccccc1CN1C(=O)c2ccccc2[C@](Cc2ccccc2I)(C(=O)NCc2ccccc2)[C@@H]1c1ccc(CO)cc1`, the composite z-score was 0.317 in test [1]; 1.33 in [2]; -0.0614 in [3]; 0.197 in [4]; 0.106 in [5]; 0.923 in [6]. The figures for the composite z-score in test [7], in [9] and in test [10] were 0.535, 0.182 and 0.154, respectively. The z-score in test [8] was -1.13 (inactive).

For `C=CCC(OC(C)=O)[C@@H]1[C@@H](N(Cc2ccc(-c3cccc(C(F)(F)F)c3)o2)C(=O)Cc2ccc(OC)cc2)c2cc(OCCCO)ccc2N1C(=O)Cc1ccc(OC)cc1` (stereo not given in full), the composite z-score in [1] is -0.0741; in [2], 0.185; in test [3] it was -0.0739; in [4], -0.118; in test [5], -0.17; in test [6], 0.783. The composite z-score was -0.92 in [7], -0.239 in test [9] and -0.16 in test [10]. Further, the z-score in test [8] was 0.0712 (inactive).

As for `[N-]=[N+]=NCc1ccccc1[C@H]1OC(c2ccc(OCCCO)cc2)=N[C@@]1(Cc1ccccc1)C(=O)O`, the composite z-score is 0.227 in [1]; 0.325 in [2]; -0.0586 in test [3]; 0.345 in [4]; 0.653 in test [5]; 1.1 in test [6]. In addition, the composite z-score in test [7] was 0.97; in test [9], 0.554; in [10], -0.0994. Further, in test [8], the z-score is 1.82 (inactive).

On to `C=C(COC)C(=O)CC[C@@H](OC(=O)c1ccccc1-c1ccccc1C(=O)O)c1ccc(CO)o1`, for which the composite z-score in test [1] is -0.229; in [2], 1.23; in test [3] it was -0.0449; in test [4], -0.177; in test [5], 0.187; in test [6] it was 0.982. Besides, the values for the composite z-score in test [7], in [9] and in [10] were 1.36, -0.551 and -0.0994, respectively. For the same compound, the z-score in test [8] is -3.75 (inactive).

Take `COc1cc(CO)cc(I)c1O[C@H]1C=C(C(=O)NCCO)C[C@@H](N(CCc2cccc(F)c2)C(=O)CCC2CCCC2)[C@@H]1O`: the composite z-score in test [1] came out at 0.0822; in test [2], 0.825; in test [3], 0.195; in test [4], 0.146; in test [5] it was 0.0011; in [6] it was 1.27. The composite z-score in test [7] was 1.29; in test [9], 0.336; in [10], 0.219. Further, the z-score in test [8] is -4.64 (inactive).
